Data as given in the supplement of paper PMC13094657.
± gives the standard deviation of the averaged measurements.

Test system: MDA-MB-231
Experiment: cell viability relative to vehicle unstimulated control (fraction); higher = more viable cells
Conditions: pre-treatment time: 18 h then 24 h IFNg/TNF
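For cell viability relative to vehicle unstimulated control in this document: viability of the cells left after supernatant collection, read with Deep Blue dye added for 4 h, as absorbance at 570 nm minus 600 nm.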

Row | SMILES | cell viability
1 | CC(/C=C/C=C(\C)C(=O)O[C@@H]1O[C@H](CO)[C@@H](O)[C@H](O)[C@H]1O)=C\C=C\C=C(C)\C=C\C=C(/C)C(=O)O[C@@H]1O[C@H](CO[C@@H]2O[C@H](CO)[C@@H](O)[C@H](O)[C@H]2O)[C@@H](O)[C@H](O)[C@H]1O [Crocin II] (compound dose: 10 uM) | 0.987 ± 0.09
2 | C=C1[C@H](OC(=O)C(C)C)[C@@H](O)[C@@H](OC(=O)c2cccnc2)C(C)(C)/C=C/[C@H](C)[C@H](OC(C)=O)[C@@]2(O)C[C@@](C)(OC(C)=O)[C@H](OC(=O)c3ccccc3)[C@@H]2[C@H]1OC(C)=O [Jatrophane 3] (compound dose: 10 uM) | 1.04 ± 0.056
3 | C[C@H]1[C@H](C)CC[C@]2(C(=O)O)CC[C@]3(C)C(=CC[C@@H]4[C@@]5(C)CC[C@H](O)C(C)(C)[C@@H]5CC[C@]43C)[C@H]12 [3-Epiursolic Acid] (compound dose: 10 uM) | 1.02 ± 0.045

Test system: MDA-MB-231
Experiment: kynurenine production, fold change vs DMSO IFNg/TNF control; higher = more kynurenine produced (less inhibition)
Conditions: pre-treatment time: 18 h then 24 h IFNg/TNF
Method in brief: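 Fold change over cytokine-stimulated vehicle wells on the same plate is the measure used for kynurenine production, averaged across duplicate plates in the first screening round. MDA-MB-231 cells, seeded 24 h beforehand at 7 × 10^4/well in 96-well plates, were pre-treated 18 h with each natural product in 0.1% DMSO and stimulated 24 h at 37°C with IFNγ (1 U/ml) and TNF (6.25 ng/ml). Supernatants were read at 492 nm following trichloroacetic acid and p-dimethylaminobenzaldehyde treatment, against 0–100 μM standards.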

Row | SMILES | kynurenine production
4 | O=C(O)c1cccnc1 [Nicotinic acid] (compound dose: 10 uM) | 0.945 ± 0.13
5 | CC(=O)OCc1cocc2c(C=O)ccc1-2 [Baldrinal] (compound dose: 10 uM) | 0.785 ± 0.064
6 | C=C(C)[C@@H]1CC=C(CO)CC1 [(S)-(-)-Perillyl alcohol] (compound dose: 10 uM) | 1.19 ± 0.25
7 | C=C(C)[C@@H]1CC[C@]2(C)CC[C@]3(C)[C@H](CC[C@@H]4[C@@]5(C)CC[C@H](O)C(C)(C)[C@@H]5CC[C@]43C)[C@@H]12 [Lupeol] (compound dose: 2 uM) | 0.921 ± 0.085
8 | CC1=CC[C@@H](C(C)(C)O)CC1 [α terpineol (mixed)] (compound dose: 10 uM) | 0.876 ± 0.082
9 | CC1(C)CC[C@]2(C(=O)O)CC[C@]3(C)C(=CC[C@@H]4[C@@]5(C)CC[C@H](O[C@@H]6O[C@H](C(=O)O)[C@@H](O)[C@H](O[C@@H]7OC[C@@H](O)[C@H](O)[C@H]7O)[C@H]6O)C(C)(C)[C@@H]5CC[C@]43C)[C@@H]2C1 [Momordin Ic] (compound dose: 10 uM) | 0.967 ± 0.2
10 | O=C1C[C@@H](c2ccc(O)cc2)Oc2cc(O)cc(O)c21 [Naringenin] (compound dose: 10 uM) | 0.772 ± 0.011
11 | C[C@@H]1O[C@@H](O[C@H]2[C@H](OC(=O)[C@]34CCC(C)(C)C[C@H]3C3=CC[C@@H]5[C@@]6(C)C[C@H](O)[C@H](O[C@@H]7O[C@H](CO)[C@@H](O)[C@H](O)[C@H]7O)[C@](C)(CO)[C@@H]6CC[C@@]5(C)[C@]3(C)CC4)O[C@H](CO)[C@@H](O[C@@H]3OC[C@@H](O)[C@H](O)[C@H]3O)[C@@H]2O[C@@H]2OC[C@](O)(CO)[C@H]2O)[C@H](O)[C@H](O)[C@H]1O [Polygalasaponin V] (compound dose: 10 uM) | 0.803 ± 0.068
12 | C=C1C(=O)O[C@H]2C1CC[C@@](C)(O)C13C=CC(C)(C21)C1(C3)C(=O)O[C@@H]2C3C(C)=CCC3[C@](C)(O)[C@H](OC(C)=O)CC21 (some centres undefined) [Handelin] (compound dose: 10 uM) | 0.709 ± 0.3
13 | CC(C)=CCC/C(C)=C/CC/C(C)=C/CC/C=C(\C)CC/C=C(\C)CCC=C(C)C [Squalene] (compound dose: 10 uM) | 0.887 ± 0.027
14 | C[C@H]1[C@H](C)CC[C@]2(C(=O)O[C@@H]3O[C@H](CO[C@@H]4O[C@H](CO)[C@@H](O[C@@H]5O[C@H](C)[C@H](O)[C@@H](O)[C@H]5O)[C@H](O)[C@H]4O)[C@@H](O)[C@H](O)[C@H]3O)CC[C@]3(C)C(=CC[C@@H]4[C@@]5(C)C[C@@H](O)[C@H](O)[C@@](C)(CO)[C@@H]5CC[C@]43C)[C@H]12 [Asiaticoside] (compound dose: 10 uM) | 0.85 ± 0.17
15 | CC1(C)CC[C@]2(C(=O)O)[C@H](O)C[C@]3(C)C(=CC[C@@H]4[C@@]5(C)CC[C@H](O)[C@@](C)(C=O)[C@@H]5CC[C@]43C)[C@@H]2C1 [Quillaic acid] (compound dose: 10 uM) | 1.11 ± 0.018
16 | CC1=CCC2CC1C2(C)C (stereo not drawn) [(+)-α-pinene] (compound dose: 10 uM) | 0.97 ± 0.036
17 | Cc1cc(O)cc(O[C@@H]2O[C@H](CO)[C@@H](O)[C@H](O)[C@H]2O)c1 [Orcinol glucoside] (compound dose: 10 uM) | 0.821 ± 0.095
18 | C[C@H]1[C@H](C)CC[C@]2(C(=O)O)CC[C@]3(C)C(=CC[C@@H]4[C@@]5(C)C[C@@H](O)[C@H](O)[C@@](C)(CO)[C@@H]5CC[C@]43C)[C@H]12 [Asiatic acid] (compound dose: 10 uM) | 0.85 ± 0.16
19 | C/C1=C\CC[C@]23O[C@H]2[C@@H](OC3=O)c2c(C)coc2C1 [Linderane] (compound dose: 10 uM) | 0.942 ± 0.096

Row | SMILES | kynurenine production
20 | C/C=C(/C)C(=O)O[C@H]1[C@H](OC(C)=O)[C@@]2(CO)C(CC1(C)C)C1=CCC3[C@@]4(C)CCC(O[C@@H]5O[C@H](C(=O)O)[C@@H](O[C@@H]6O[C@H](CO)[C@@H](O)[C@H](O)[C@H]6O)[C@H](O)[C@H]5O[C@@H]5O[C@H](CO)[C@@H](O)[C@H](O)[C@H]5O)[C@](C)(CO)C4CC[C@@]3(C)[C@]1(C)C[C@H]2O.C/C=C(\C)C(=O)O[C@H]1[C@H](OC(C)=O)[C@@]2(CO)C(CC1(C)C)C1=CCC3[C@@]4(C)CCC(O[C@@H]5O[C@H](C(=O)O)[C@@H](O[C@@H]6O[C@H](CO)[C@@H](O)[C@H](O)[C@H]6O)[C@H](O)[C@H]5O[C@@H]5O[C@H](CO)[C@@H](O)[C@H](O)[C@H]5O)[C@](C)(CO)C4CC[C@@]3(C)[C@]1(C)C[C@H]2O (some centres undefined) [Escin] (compound dose: 10 uM) | 1.14 ± 0.1
21 | C=C1[C@H](OC(C)=O)[C@@H](OC(C)=O)[C@@H](OC(C)=O)C(C)(C)/C=C/[C@H](C)[C@H](OC(C)=O)[C@@]2(O)C[C@@](C)(OC(C)=O)[C@H](OC(=O)c3ccccc3)[C@@H]2[C@H]1OC(C)=O [Jatrophane 2] (compound dose: 10 uM) | 0.926 ± 0.049
22 | C=C(C)[C@@H]1CC=C(CO)CC1 [Perillyl alcohol] (compound dose: 10 uM) | 0.905 ± 0.13
23 | C=C1CCC[C@]2(C)C[C@]3(O)OC(=O)C(C)=C3C[C@@H]12 [Atractylenolide III] (compound dose: 10 uM) | 0.763 ± 0.15
24 | CC1OC(OC2C(OC3CCC4(C)C(CCC5(C)C4CC=C4C6CC(C)(C)CCC6(C(=O)OC6OC(COC7OC(CO)C(O)C(O)C7O)C(O)C(O)C6O)CCC45C)C3(C)CO)OCC(O)C2O)C(O)C(O)C1O (centres undefined) [Dipsacoside B] (compound dose: 10 uM) | 0.861 ± 0.32
25 | C=C1C(=O)O[C@@H]2/C=C(\C)CC/C=C(\C)CC[C@@H]12 [Costunolide] (compound dose: 10 uM) | 0.474 ± 0.063
26 | CC1(C)CC[C@]2(C(=O)O)CC[C@]3(C)C(=CC[C@@H]4[C@@]5(C)CC[C@H](O[C@@H]6O[C@H](C(=O)O)[C@@H](O)[C@H](O)[C@H]6O[C@@H]6O[C@H](CO)[C@@H](O)[C@H](O)[C@H]6O)C(C)(C)[C@@H]5CC[C@]43C)[C@@H]2C1 [Zingibroside R1] (compound dose: 10 uM) | 1.06 ± 0.15
27 | C[C@H]1O[C@@H](O[C@H]2CC[C@@]3(C)[C@@H](CC[C@]4(C)[C@@H]3C=CC3=C5CC(C)(C)CC[C@]5(CO)[C@@H](O)C[C@]34C)[C@]2(C)CO)[C@H](O[C@@H]2O[C@H](CO)[C@@H](O)[C@H](O)[C@H]2O)[C@@H](O[C@@H]2O[C@H](CO)[C@@H](O)[C@H](O)[C@H]2O)[C@H]1O [Buddlejasaponin IVb] (compound dose: 10 uM) | 1.34 ± 0.071
28 | CC(CC(=O)C[C@@H](C)[C@H]1CC(=O)[C@@]2(C)C3=C(C(=O)C[C@]12C)[C@@]1(C)CCC(=O)C(C)(C)[C@@H]1C[C@@H]3O)C(=O)O (some centres undefined) [Ganoderic acid D] (compound dose: 10 uM) | 0.869 ± 0.11
29 | C[C@]12C[C@@H](O)[C@@H]3C[C@@]1(O[C@@H]1O[C@H](CO)[C@@H](O)[C@H](O)[C@H]1O)[C@@]3(COC(=O)c1ccccc1)C(=O)O2 [Albiflorin] (compound dose: 10 uM) | 0.908 ± 0.031
30 | C[C@H]1O[C@@H](O[C@H]2CC[C@@]3(C)[C@@H](CC[C@]4(C)[C@@H]3C=CC3=C5CC(C)(C)CC[C@]5(CO)[C@H](O)C[C@]34C)[C@]2(C)CO)[C@H](O)[C@@H](O[C@@H]2O[C@H](CO)[C@@H](O)[C@H](O)[C@H]2O)[C@H]1O [Saikosaponin B2] (compound dose: 10 uM) | 0.739 ± 0.04
31 | CC1(C)CC[C@]2(C(=O)O)CCC3=C([C@@H](CCl)C[C@@H]4[C@@]5(C)C[C@H](O)[C@H](O)[C@@](C)(C(=O)O)[C@@H]5CC[C@@]34C)[C@@H]2C1 [Tenuigenin] (compound dose: 10 uM) | 0.952 ± 0.2
32 | CC1(C(=O)O)CCC2(C)CCC3(C)C(=CC(=O)C4C5(C)CCC(O)C(C)(C)C5CCC43C)C2C1 (stereo not drawn) [18β-Glycyrrhetinic acid] (compound dose: 10 uM) | 1.09 ± 0.18
33 | CC(=O)OC(CC12C3C(C(C)C)CCC1(C)C1CCC4(CCCC42)N3C1)C(=O)C1(C)COC2(C)CCC1O2 (centres undefined) [Daphniphylline] (compound dose: 10 uM) | 0.75 ± 0.079
34 | CC1(C)C(O[C@@H]2OC[C@@H](O)[C@H](O)[C@H]2O)CC[C@]23CC24CC[C@]2(C)[C@@H]([C@@]5(C)CC[C@@H](C(C)(C)O)O5)[C@H](O)C[C@@]2(C)C4C[C@@H](O[C@@H]2O[C@H](CO)[C@@H](O)[C@H](O)[C@H]2O)C13 (some centres undefined) [Astragaloside IV] (compound dose: 10 uM) | 0.878 ± 0.068
